# Key:
# Assay in all cases: DAPPL (digital affinity profiling via proximity ligation, sequencing); 10 mM Tris-HCl pH 7.5, 50 mM NaCl, 1 mM DTT, 4% glycerol, room temperature, 30 min; GST-TFs on glutathione beads, 16-mer random dsDNA library, 0.1% formaldehyde crosslink after washing; high values mean tight binding
# FEV = target: T1, FEV (Homo sapiens, UniProt Q99581 1-238); details: protein: recombinant; tags: N-terminal GST; dsDNA, one strand shown
# T1 sequence: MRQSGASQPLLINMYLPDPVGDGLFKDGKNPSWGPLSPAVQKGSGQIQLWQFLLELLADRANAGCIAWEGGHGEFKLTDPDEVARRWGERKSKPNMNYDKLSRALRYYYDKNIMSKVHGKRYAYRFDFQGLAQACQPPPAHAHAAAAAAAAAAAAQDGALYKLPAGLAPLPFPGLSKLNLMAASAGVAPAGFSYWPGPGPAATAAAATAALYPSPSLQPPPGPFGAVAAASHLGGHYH
# Outline: (§1)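 Binding signal is given per hexamer as its read frequency for a factor divided by its frequency in the tag-only sample. GST-fused human transcription factors were expressed in yeast, captured on glutathione beads, barcoded with DNA and pooled with that sample, then incubated with 200 nmole of a 16-mer random double-stranded DNA library in Tris/NaCl/DTT/glycerol buffer for 30 min at room temperature. The pools were then washed, crosslinked, proximity-ligated, amplified by PCR and sequenced on an Illumina NextSeq500.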
# ETV5 = ETV5 (Homo sapiens, UniProt P41161 1-510); details: protein: recombinant; tags: N-terminal GST; dsDNA, one strand shown
# Outline: as §1
# HSF1 = HSF1 (Homo sapiens, UniProt Q00613 1-529); details: protein: recombinant; tags: N-terminal GST; chain copies: 3; dsDNA, one strand shown
# Outline: as §1
# SPIC = target: T2, SPIC (Homo sapiens, UniProt Q8N5J4 1-248); details: protein: recombinant; tags: N-terminal GST; dsDNA, one strand shown
# T2 sequence: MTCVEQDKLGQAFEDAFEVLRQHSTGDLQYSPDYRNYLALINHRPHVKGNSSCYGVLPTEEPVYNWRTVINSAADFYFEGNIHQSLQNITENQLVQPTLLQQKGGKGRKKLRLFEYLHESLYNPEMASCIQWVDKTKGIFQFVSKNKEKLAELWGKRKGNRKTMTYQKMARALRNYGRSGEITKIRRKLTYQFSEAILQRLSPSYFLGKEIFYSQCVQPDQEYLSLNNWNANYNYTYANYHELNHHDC
# Outline: as §1
# ELF4 = ELF4 (Homo sapiens, UniProt Q99607 1-663); details: protein: recombinant; tags: N-terminal GST; dsDNA, one strand shown
# Outline: as §1
# ELK4 = target: T3, ELK4 (Homo sapiens, UniProt P28324-2 1-405); details: protein: recombinant; tags: N-terminal GST; dsDNA, one strand shown
# T3 sequence: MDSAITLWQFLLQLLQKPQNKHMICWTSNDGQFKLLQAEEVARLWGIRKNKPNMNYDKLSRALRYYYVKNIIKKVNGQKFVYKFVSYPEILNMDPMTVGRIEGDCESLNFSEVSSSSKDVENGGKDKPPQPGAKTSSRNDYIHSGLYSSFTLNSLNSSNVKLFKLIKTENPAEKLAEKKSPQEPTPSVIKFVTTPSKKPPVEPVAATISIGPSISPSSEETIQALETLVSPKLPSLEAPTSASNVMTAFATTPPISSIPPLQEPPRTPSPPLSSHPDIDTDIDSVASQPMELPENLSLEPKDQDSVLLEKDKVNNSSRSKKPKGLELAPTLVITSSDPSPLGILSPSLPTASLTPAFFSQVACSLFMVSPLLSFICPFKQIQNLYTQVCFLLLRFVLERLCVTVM
# Outline: as §1
# ETV2 = target: T4, ETV2 (Homo sapiens, UniProt O00321 1-342); details: protein: recombinant; tags: N-terminal GST; dsDNA, one strand shown
# T4 sequence: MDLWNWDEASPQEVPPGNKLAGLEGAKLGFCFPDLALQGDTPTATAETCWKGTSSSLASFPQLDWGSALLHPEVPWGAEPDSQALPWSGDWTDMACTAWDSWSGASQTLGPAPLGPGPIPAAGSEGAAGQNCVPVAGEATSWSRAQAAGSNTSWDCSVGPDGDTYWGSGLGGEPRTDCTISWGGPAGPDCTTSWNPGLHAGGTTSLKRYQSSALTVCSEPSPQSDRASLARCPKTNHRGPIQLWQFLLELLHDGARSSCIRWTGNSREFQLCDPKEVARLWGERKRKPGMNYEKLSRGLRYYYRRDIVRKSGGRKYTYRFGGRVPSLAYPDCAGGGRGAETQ
# Outline: as §1
# ELF3 = target: T5, ELF3 (Homo sapiens, UniProt P78545 1-371); details: protein: recombinant; tags: N-terminal GST; dsDNA, one strand shown
# T5 sequence: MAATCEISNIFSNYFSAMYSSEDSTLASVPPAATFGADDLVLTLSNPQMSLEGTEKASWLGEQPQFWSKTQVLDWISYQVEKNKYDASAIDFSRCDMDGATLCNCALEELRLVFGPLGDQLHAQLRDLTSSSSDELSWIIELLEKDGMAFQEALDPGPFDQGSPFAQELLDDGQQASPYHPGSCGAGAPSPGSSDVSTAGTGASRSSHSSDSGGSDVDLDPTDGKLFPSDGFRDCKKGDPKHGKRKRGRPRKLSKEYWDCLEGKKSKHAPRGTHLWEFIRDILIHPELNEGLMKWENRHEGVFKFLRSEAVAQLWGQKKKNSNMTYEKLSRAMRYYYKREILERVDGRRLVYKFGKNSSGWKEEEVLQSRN
# Outline: as §1
# CRX = CRX (Homo sapiens, UniProt O43186 1-299); details: protein: recombinant; tags: N-terminal GST; dsDNA, one strand shown
# Outline: as §1
# ETV1 = ETV1 (Homo sapiens, UniProt P50549 1-477); details: protein: recombinant; tags: N-terminal GST; dsDNA, one strand shown
# Outline: as §1
# ERF = target: T6, ERF (Homo sapiens, UniProt P50548 1-548); details: protein: recombinant; tags: N-terminal GST; dsDNA, one strand shown
# T6 sequence: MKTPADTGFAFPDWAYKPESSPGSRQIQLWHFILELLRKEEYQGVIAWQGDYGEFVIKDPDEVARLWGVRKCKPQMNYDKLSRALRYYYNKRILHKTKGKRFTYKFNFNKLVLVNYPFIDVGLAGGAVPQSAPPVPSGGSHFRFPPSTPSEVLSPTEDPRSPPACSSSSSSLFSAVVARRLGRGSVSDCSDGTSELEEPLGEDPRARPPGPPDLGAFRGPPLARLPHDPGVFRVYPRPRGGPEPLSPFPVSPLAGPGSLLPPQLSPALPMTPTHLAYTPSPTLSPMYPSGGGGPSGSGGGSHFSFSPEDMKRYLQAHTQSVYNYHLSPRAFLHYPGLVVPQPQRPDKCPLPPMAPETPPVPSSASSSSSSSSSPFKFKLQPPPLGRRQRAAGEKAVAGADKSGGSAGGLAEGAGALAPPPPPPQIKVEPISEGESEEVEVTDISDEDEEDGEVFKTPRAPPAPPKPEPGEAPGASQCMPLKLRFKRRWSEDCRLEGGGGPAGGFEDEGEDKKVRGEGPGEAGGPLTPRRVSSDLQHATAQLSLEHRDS
# Outline: as §1
# ETV3L = target: T7, ETV3L (Homo sapiens, UniProt Q6ZN32 1-361); details: protein: recombinant; tags: N-terminal GST; dsDNA, one strand shown
# T7 sequence: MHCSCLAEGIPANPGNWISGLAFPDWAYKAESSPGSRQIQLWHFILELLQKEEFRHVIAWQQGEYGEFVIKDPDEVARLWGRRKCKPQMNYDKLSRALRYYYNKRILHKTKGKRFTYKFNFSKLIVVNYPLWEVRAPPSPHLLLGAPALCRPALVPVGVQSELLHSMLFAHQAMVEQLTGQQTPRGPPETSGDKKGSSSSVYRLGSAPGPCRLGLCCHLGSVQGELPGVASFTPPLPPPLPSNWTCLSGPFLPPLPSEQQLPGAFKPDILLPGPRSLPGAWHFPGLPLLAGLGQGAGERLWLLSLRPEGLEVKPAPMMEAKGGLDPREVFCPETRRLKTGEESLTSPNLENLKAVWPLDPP
# Outline: as §1
# ETS2 = target: T8, ETS2 (Homo sapiens, UniProt P15036 1-469); details: protein: recombinant; tags: N-terminal GST; dsDNA, one strand shown
# T8 sequence: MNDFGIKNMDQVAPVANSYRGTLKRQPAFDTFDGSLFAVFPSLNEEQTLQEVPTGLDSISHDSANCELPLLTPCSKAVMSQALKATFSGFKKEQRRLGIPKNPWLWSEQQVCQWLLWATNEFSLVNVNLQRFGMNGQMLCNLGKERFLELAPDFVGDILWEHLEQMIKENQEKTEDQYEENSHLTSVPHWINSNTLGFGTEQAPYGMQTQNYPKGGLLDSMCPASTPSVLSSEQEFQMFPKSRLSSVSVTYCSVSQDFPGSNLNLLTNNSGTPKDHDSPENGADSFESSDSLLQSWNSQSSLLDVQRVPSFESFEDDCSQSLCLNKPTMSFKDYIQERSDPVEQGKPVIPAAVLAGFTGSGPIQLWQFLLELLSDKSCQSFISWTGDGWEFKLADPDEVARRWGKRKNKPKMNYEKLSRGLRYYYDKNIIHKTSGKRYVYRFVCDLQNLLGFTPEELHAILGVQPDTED
# Outline: as §1
# SPDEF = target: T9, SPDEF (Homo sapiens, UniProt O95238 1-335); details: protein: recombinant; tags: N-terminal GST; dsDNA, one strand shown
# T9 sequence: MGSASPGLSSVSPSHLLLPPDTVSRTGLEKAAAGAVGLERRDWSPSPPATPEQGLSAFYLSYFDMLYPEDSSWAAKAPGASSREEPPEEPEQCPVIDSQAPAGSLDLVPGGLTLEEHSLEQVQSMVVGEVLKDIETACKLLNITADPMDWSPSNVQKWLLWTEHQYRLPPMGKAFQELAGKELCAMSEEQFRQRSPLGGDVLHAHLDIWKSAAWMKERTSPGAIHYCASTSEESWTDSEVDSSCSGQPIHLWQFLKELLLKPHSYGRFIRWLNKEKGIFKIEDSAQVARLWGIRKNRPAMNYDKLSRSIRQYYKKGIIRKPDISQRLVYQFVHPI
# Outline: as §1
# ETV7 = target: T10, ETV7 (Homo sapiens, UniProt Q9Y603 1-341); details: protein: recombinant; tags: N-terminal GST; dsDNA, one strand shown
# T10 sequence: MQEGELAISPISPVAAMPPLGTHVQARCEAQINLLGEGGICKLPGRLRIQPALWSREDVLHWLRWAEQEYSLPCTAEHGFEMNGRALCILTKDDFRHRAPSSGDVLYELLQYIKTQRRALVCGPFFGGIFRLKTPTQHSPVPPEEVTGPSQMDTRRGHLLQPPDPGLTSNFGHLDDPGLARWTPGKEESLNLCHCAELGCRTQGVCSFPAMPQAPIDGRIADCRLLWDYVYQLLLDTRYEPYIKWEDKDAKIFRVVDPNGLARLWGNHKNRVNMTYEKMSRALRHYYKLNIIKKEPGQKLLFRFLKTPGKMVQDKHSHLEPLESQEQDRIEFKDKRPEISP
# Outline: as §1
# ELF5 = target: T11, ELF5 (Homo sapiens, UniProt Q9UKW6-2 1-255); details: protein: recombinant; tags: N-terminal GST; dsDNA, one strand shown
# T11 sequence: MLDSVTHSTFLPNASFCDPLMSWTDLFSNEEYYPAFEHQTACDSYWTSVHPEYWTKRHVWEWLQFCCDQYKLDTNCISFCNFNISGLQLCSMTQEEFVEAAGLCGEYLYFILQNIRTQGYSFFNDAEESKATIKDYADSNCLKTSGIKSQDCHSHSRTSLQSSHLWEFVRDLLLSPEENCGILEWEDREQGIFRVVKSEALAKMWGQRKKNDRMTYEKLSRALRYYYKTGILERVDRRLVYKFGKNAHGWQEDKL
# Outline: as §1
# ETV3 = target: T12, ETV3 (Homo sapiens, UniProt P41162-2 1-143); details: protein: recombinant; tags: N-terminal GST; dsDNA, one strand shown
# T12 sequence: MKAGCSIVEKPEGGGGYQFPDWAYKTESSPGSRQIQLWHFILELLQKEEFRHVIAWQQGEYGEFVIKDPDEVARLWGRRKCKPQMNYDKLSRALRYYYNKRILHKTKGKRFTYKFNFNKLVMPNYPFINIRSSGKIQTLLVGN
# Outline: as §1
# ETV6 = ETV6 (Homo sapiens, UniProt P41212 1-452); details: protein: recombinant; tags: N-terminal GST; dsDNA, one strand shown
# Outline: as §1
# Sequence of ETV5 (P41161 whole entry): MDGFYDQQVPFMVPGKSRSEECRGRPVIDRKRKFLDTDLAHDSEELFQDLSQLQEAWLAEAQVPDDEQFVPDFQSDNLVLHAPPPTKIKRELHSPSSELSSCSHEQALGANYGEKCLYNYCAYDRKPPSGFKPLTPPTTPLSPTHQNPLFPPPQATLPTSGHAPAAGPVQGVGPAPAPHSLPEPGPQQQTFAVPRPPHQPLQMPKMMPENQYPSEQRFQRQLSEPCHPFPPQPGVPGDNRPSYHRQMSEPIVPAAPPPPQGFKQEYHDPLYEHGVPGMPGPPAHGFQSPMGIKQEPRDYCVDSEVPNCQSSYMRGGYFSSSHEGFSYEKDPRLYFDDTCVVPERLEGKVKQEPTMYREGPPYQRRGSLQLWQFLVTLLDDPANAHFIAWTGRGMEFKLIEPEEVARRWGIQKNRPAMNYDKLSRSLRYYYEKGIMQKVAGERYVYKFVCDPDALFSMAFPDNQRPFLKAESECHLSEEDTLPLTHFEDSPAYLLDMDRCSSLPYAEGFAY
# Sequence of ETV6 (P41212 whole entry): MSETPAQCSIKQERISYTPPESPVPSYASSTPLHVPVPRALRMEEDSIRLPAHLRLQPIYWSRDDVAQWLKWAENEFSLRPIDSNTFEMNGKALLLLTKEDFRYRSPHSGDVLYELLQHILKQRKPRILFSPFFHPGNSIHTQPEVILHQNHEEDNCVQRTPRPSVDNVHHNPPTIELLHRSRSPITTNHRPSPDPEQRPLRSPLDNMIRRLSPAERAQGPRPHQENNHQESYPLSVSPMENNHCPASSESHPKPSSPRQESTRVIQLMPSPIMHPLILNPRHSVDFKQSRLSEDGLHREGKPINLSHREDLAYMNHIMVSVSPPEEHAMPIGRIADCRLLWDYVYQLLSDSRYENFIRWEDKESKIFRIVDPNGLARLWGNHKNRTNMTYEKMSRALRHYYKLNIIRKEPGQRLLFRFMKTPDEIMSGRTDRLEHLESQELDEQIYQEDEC
# Sequence of HSF1 (Q00613 whole entry): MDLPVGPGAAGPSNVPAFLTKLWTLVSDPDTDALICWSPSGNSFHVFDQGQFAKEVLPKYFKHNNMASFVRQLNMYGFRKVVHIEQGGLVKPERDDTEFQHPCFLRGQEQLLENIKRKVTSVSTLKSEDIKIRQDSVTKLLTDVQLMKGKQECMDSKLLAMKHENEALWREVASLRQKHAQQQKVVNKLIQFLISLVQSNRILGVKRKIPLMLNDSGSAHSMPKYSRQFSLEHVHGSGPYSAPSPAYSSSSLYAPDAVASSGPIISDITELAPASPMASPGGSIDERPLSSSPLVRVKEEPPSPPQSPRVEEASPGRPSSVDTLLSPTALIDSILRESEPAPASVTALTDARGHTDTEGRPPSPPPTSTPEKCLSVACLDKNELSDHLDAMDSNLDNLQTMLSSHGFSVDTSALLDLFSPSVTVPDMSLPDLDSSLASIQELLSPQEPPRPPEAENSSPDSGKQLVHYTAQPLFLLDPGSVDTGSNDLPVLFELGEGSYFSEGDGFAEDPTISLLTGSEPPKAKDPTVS
# Sequence of CRX (O43186 whole entry): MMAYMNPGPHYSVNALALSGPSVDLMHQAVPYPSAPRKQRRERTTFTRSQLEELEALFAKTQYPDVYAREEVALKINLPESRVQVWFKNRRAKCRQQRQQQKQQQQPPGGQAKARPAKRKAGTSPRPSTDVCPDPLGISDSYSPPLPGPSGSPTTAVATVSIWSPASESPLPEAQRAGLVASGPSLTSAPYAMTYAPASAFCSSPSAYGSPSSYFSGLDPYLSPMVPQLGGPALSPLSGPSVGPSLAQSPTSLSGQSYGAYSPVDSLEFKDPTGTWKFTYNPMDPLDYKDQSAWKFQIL
# Sequence of ETV1 (P50549 whole entry): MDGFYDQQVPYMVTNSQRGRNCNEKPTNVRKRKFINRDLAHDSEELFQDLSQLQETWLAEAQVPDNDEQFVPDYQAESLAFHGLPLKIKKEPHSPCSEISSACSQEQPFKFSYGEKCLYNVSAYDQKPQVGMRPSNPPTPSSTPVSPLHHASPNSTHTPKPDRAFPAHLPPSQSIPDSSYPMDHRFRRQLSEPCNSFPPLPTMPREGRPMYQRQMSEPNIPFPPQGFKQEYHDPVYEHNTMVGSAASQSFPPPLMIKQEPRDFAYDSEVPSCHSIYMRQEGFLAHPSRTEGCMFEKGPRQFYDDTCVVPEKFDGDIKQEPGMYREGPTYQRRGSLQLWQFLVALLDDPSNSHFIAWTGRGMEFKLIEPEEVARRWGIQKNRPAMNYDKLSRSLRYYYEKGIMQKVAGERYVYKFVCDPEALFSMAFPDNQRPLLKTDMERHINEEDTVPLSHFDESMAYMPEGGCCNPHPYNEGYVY
# Sequence of ELF4 (Q99607 whole entry): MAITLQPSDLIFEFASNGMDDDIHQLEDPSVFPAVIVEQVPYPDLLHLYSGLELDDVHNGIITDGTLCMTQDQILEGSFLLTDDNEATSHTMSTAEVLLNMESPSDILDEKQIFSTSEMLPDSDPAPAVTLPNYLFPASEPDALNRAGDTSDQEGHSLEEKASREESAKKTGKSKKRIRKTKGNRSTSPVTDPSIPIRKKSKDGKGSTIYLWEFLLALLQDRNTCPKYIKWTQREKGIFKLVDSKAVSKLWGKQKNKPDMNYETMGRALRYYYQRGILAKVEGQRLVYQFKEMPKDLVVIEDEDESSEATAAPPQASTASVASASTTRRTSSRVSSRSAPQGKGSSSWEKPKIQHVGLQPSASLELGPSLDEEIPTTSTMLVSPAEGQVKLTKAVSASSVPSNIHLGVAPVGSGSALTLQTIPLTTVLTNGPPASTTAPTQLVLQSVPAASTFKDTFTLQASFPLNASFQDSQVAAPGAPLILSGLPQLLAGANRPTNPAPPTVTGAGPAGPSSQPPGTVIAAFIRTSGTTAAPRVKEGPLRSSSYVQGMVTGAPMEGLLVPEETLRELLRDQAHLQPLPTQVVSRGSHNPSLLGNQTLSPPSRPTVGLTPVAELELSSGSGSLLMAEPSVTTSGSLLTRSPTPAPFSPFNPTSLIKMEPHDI
sequence,measurement,setting,value
GTCTTA,binding signal,FEV,"1.07 fold enrichment (6-mer frequency, TF over GST control)"
same,binding signal,ETV5,"1.14 fold enrichment (6-mer frequency, TF over GST control)"
same,binding signal,HSF1,"1.35 fold enrichment (6-mer frequency, TF over GST control)"
same,binding signal,SPIC,"1.07 fold enrichment (6-mer frequency, TF over GST control)"
same,binding signal,ELF4,"1.08 fold enrichment (6-mer frequency, TF over GST control)"
same,binding signal,ELK4,"1.04 fold enrichment (6-mer frequency, TF over GST control)"
same,binding signal,ETV2,"1.14 fold enrichment (6-mer frequency, TF over GST control)"
same,binding signal,ELF3,"1.16 fold enrichment (6-mer frequency, TF over GST control)"
same,binding signal,CRX,"1.94 fold enrichment (6-mer frequency, TF over GST control)"
same,binding signal,ETV1,"1.15 fold enrichment (6-mer frequency, TF over GST control)"
same,binding signal,ERF,"1.12 fold enrichment (6-mer frequency, TF over GST control)"
same,binding signal,ETV3L,"1.21 fold enrichment (6-mer frequency, TF over GST control)"
same,binding signal,ETS2,"1.16 fold enrichment (6-mer frequency, TF over GST control)"
same,binding signal,SPDEF,"1.17 fold enrichment (6-mer frequency, TF over GST control)"
same,binding signal,ETV7,"1.21 fold enrichment (6-mer frequency, TF over GST control)"
same,binding signal,ELF5,"1.18 fold enrichment (6-mer frequency, TF over GST control)"
same,binding signal,ETV3,"1.23 fold enrichment (6-mer frequency, TF over GST control)"
same,binding signal,ETV6,"1.11 fold enrichment (6-mer frequency, TF over GST control)"
